Reference: PubChem BioAssay (Tox21)
Inconclusive results are not listed. Activity calls are given as the source filed them. Calls follow the shape of the dose curve; as a rule, active = well fitted inhibition curve with a large enough effect in the repeat runs; inconclusive = weak or mixed curves; inactive = no such curve, though single readings can be large or run the other way.

Test: qHTS assay to identify small molecule antagonists of the estrogen related receptor (ERR) signaling pathway (AID 1224819; also: nearly all actives have a fitted effect of over 50% in size)
Conditions: ERR reporter cell line, luciferase inhibition; series mostly up to 46.1 µM
From the text: National Center for Advancing Translational Sciences [NCATS]
NIH Chemical Genomics Center [NCGC]
U.S. Environmental Protection Agency [EPA]
National Institutes of Environmental Health Sciences [NIEHS]
National Toxicology Program [NTP]
U.S. Food and Drug Administration [FDA]
Estrogen related receptors (ERRs), the first orphan nuclear receptors discovered, play an important role in the control of cellular energy metabolism. ERRs are required for high-energy production in response to the environmental challenges. ERR-alpha was also identified as an adverse marker for breast cancer progression; ERR-alpha-positive tumors have a poor prognosis. To screen and to identify environmental compounds that perturb the ERR signaling pathways could provide valuable information for potential therapeutic or preventive measures in the treatment of metabolic disease. For identifying ERR antagonists, ERR cell line (provided by NTP) has been used to screen LOPAC library.
Tox21 Assay Protocol Summary:
The ERR cells were dispensed at 2,000 cells/5 ul/well in 1536-well white plates using a Multidrop dispenser. After the assay plates were incubated at a 37 C/5% CO2 incubator for 6 hours, 23 nL of compounds dissolved in DMSO, positive and negative controls or DMSO only was transferred to the assay plate by a pin tool. The plates were incubated at 37 C for 18 hours. 4 ul/well of One-Glo reagent was added into the assay plates using a Flying Reagent Dispenser. After 30 min incubation at room temperature, the luminescence intensity in the plates was measured using a ViewLux plate reader.

| SMILES | outcome |
| --- | --- |
| Cc1ccc(=O)n(-c2ccccc2)c1 | inactive |
| CCO/C([O-])=N/c1c[n+](N2CCOCC2)no1 | inactive |
| Cc1cccc(C)c1NC(=O)C(C)N (configuration not stated) | inactive |
| CC(C)(c1ccc(O)cc1)c1ccc(O)cc1 | inactive |
| COC(=O)c1c(Cl)c(Cl)c(C(=O)OC)c(Cl)c1Cl | inactive |
| Brc1c(NC2=NCCN2)ccc2nccnc12 | inactive |
| CCn1nc(C(=O)O)c(=O)c2cc3c(cc21)OCO3 | inactive |
| CN(C)CCCN1c2ccccc2CCc2ccc(Cl)cc21 | inactive |
| COC(=O)C1=C(C)NC(C)=C(C(=O)OC)C1c1ccccc1[N+](=O)[O-] | inactive |
| Nc1c2c(nc3ccccc13)CCCC2O (configuration not stated) | inactive |
| COC(=O)[C@@H](N)Cc1ccc(O)c(O)c1 | inactive |
| COCCc1ccc(OCC(O)CNC(C)C)cc1 (configuration not stated) | inactive |
| C[C@](N)(Cc1ccc(O)cc1)C(=O)O | inactive |
| O=C(O)CN(CCOCCOCCN(CC(=O)O)CC(=O)O)CC(=O)O | inactive |
| C[C@H](NC(CCc1ccccc1)C(=O)O)C(=O)N1CCC[C@H]1C(=O)O (some centres not stated) | inactive |
| CC(C[N+](C)(C)C)OC(N)=O (configuration not stated) | inactive |
| CCn1ccnc1CC1COc2ccccc2O1 (configuration not stated) | inactive |
